Results: PubChem BioAssay
Active and inactive are the calls of the source.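 How the source made its calls, unless noted: active means NADPH fluorescence slope more negative than the mean of all samples by about 3 SD, 99.7% confidence; inactive means the rest.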

What was measured:
[1] = inhibitors of TNFa-induced NFkB p65 translocation, primary screen, imaging, HUVEC, MLSMR starter and 10KST1 sets (AID 438;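 active means inhibition above 20% together with a positive visual image hit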;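 further: compound added about 3h40 before a 20 min TNFalpha stimulation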;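 on inhibition: signal is the nuclear over cytoplasmic p65 intensity ratio per well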); conditions: HUVEC TNFa-induced p65 nuclear translocation; cell count: measured here: nuclei count (cytotoxicity indicator), at 2.08 µM; inhibition: at 2 µM, stronger effect = higher value, 0% TNFa-plus-vehicle, 100% no-TNFa wells
[2] = inhibitors of mutant huntingtin aggregation, primary screen, imaging, exon1htt(103Q)mCFP cells, high-content imaging (AID 483;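 active means visual image review flags a hit and inhibition of aggregation exceeds 20%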;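 further: compound exposure lasted 3 days before fixation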;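 on nuclei count: percent of the per-plate median nuclei count of sample wells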); conditions: exon1htt(103Q)mCFP cell line, aggregate imaging, at 2 µM; inhibition of aggregation: stronger effect = higher value; nuclei count: measured here: cell count, toxicity
[3] = inhibitors of E-selectin induction by TNFa, primary screen, imaging, HUVEC, immunofluorescence, MLSMR starter and 10KST1 sets (AID 487;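 active means visually confirmed hit in the image check and inhibition above 20%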;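 on inhibition: signal is fraction of cell area covered by stained E-selectin grains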;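 on nuclei count: 100% = median nuclei count of all wells on the same plate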); conditions: HUVEC TNFalpha-induced E-selectin immunofluorescence imaging, at 2 µM; inhibition: stronger effect = higher value; nuclei count: measured here: cell number, toxicity
[4] = molecular target: Voltage-gated potassium channel subunit beta-2 (Rattus norvegicus) (UniProt P62483); assay: KvBeta enzyme negative modulators, primary screen, biochemical, NADPH fluorescence (AID 622;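 active means fluorescence slope higher than the sample average by over 3 SD, cut at about -0.22 in these data, passing the limit was not always enough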;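 further: slope of raw intensity against log time taken from 70 to 1610 s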); conditions: recombinant KvBeta, 4-cyanobenzaldehyde reduction, at 10 µM, stronger effect = higher value
[5] = molecular target: Voltage-gated potassium channel subunit beta-2 (Rattus norvegicus) (UniProt P62483); assay: KvBeta positive modulators, primary screen, biochemical, NADPH fluorescence (AID 623); conditions: Recombinant KvBeta, NADPH fluorescence decrease slope, 10 min; at 10 µM; stronger effect = lower value;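 further: fluorescence intensity change per second fitted from 20 to 320 s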
[6] = molecular target: Alpha-2C adrenergic receptor (Homo sapiens) (UniProt P18825); assay: modulators of alpha2C/GIRK thallium flux, primary screen, cell-based, HEK293 alpha2C/GIRK1/2 (AID 624;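 active means fluorescence slope after compound addition differing from the mean of all screened samples at 99.7% confidence, in either direction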;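 further: slope of fluorescence ratio to pre-addition baseline per second over 15 to 24 s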); conditions: thallium flux BTC fluorescence, at 10 µM, actives lie on both sides
[7] = inhibitors of Sendai virus-induced IRF3 signaling, primary screen, TLR/RLR signaling modifier project, cell-based, Sendai virus stimulus, luciferase, 10K MLSCN set (AID 602276;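 active means inhibition at or above 50% at 10 µM; inactive means inhibition below 50%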;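 further: firefly luciferase from ISG56 promoter only with Renilla not read in this screen; 0% = Sendai virus plus DMSO and 100% = medium plus DMSO without virus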); conditions: HEK293 RL24 IRF3 luciferase reporter, at 10 µM, stronger effect = higher value
[8] = inhibitors of poly I:C-induced TLR3 signaling, primary screen, cell-based, poly I:C stimulus, luciferase, 10K MLSCN set (AID 602277;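 active means inhibition of the reporter signal at or above 50%; inactive means inhibition below 50%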); conditions: HEK293-TLR3 RL24 IRF3 luciferase reporter, at 10 µM, stronger effect = higher value

Voltage-gated potassium channel subunit beta-2 (Rattus norvegicus), sequence (P62483 whole entry, looked up): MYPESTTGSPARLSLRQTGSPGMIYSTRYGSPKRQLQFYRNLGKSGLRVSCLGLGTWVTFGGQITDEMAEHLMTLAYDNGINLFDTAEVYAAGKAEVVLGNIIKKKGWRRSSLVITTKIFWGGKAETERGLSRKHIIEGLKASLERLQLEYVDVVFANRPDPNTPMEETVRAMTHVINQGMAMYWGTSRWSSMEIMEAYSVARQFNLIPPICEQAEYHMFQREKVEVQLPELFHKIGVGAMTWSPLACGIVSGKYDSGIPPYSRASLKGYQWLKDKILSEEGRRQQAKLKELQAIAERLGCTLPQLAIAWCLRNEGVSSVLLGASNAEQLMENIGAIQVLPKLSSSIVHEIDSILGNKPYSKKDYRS
Alpha-2C adrenergic receptor (Homo sapiens), sequence (P18825 whole entry, looked up): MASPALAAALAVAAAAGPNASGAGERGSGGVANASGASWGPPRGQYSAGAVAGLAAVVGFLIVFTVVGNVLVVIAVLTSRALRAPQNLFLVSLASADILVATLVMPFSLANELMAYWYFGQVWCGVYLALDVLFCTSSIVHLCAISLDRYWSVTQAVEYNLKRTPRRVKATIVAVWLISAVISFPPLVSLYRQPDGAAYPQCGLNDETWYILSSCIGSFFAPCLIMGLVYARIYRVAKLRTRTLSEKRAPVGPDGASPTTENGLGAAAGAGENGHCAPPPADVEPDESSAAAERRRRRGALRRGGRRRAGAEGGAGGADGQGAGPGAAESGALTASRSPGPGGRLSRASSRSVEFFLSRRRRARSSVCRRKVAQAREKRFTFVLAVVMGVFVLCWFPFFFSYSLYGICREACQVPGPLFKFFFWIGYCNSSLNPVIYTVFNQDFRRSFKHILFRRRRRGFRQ

SMILES | cell count [1] | inhibition [1] | inhibition of aggregation [2] | nuclei count [2] [%] | inhibition [3] | nuclei count [3] [%] | fluorescence slope [4] | NADPH fluorescence slope [5] | slope [6] | inhibition [7] | inhibition [8]
CC(=O)c1cccc(S(=O)(=O)NCC(c2ccco2)N2CCCCC2)c1 (configuration not stated) | 707 | -2% (inactive) | -10% (inactive) | 107 | -140% (inactive) | 145 | -0.62 (inactive) | -1.6e-05 (inactive) | 0.0049 (inactive) | 5.82% (inactive) | 6.55% (inactive)
Cc1c(Cl)cnc(NC(=O)COC(=O)C(NC(=O)c2ccco2)C(C)C)c1Cl (configuration not stated) | 362 | 7.4% (inactive) | -2.1% (inactive) | 80.5 | -17.2% (inactive) | 112 | -0.584 (inactive) | -3.9e-05 (inactive) | 0.00552 (inactive) | 6.87% (inactive) | 5.64% (inactive)
CCOc1ccccc1-c1nc(-c2ccc(C)nc2OC)no1 | 404 | 4.8% (inactive) | -2% (inactive) | 82.1 | 1.8% (inactive) | 96.3 | -0.552 (inactive) | 1.8e-05 (inactive) | 0.00778 (inactive) | -91.4% (inactive) | -227% (inactive)
CCn1c(=O)c(C(=O)NCc2ccc(OC)cc2)c(O)c2ccccc21 | 685 | 12.5% (inactive) | 0.6% (inactive) | 101 | 33.9% (inactive) | 101 | -0.353 (inactive) | -2.5e-05 (inactive) | 0.00899 (inactive) | 14.7% (inactive) | 16.2% (inactive)
CC(=O)Oc1ccc(-c2ccc(C(=O)O)cc2)cc1 | 385 | -6.5% (inactive) | 17.9% (inactive) | 99.6 | 35.1% (inactive) | 102 | -0.315 (inactive) | -7.2e-06 (inactive) | 0.00672 (inactive) | 4.99% (inactive) | 14.8% (inactive)
C=CCN1C(=O)C2(c3ccccc31)C1CCCC=C1C(C#N)=C(N)C2(C#N)C#N (configuration not stated) | 752 | -19.9% (inactive) | 10.4% (inactive) | 110 | 41% (inactive) | 101 | -0.559 (inactive) | -8.6e-06 (inactive) | 0.00492 (inactive) | -7.36% (inactive) | -8.22% (inactive)
Cn1c(SCC(N)=O)nnc1C1CCN(C(=O)NCc2ccccc2)CC1 | 325 | 6.8% (inactive) | -6.1% (inactive) | 99.8 | -74.7% (inactive) | 108 | -0.385 (inactive) | -5.9e-05 (inactive) | 0.00348 (inactive) | 5.51% (inactive) | 21.8% (inactive)
CCCCn1cnc2c1c(=O)n(C)c(=O)n2C | 797 | -7.5% (inactive) | 25.6% (inactive) | 101 | -35.5% (inactive) | 119 | -0.374 (inactive) | -1.9e-05 (inactive) | 0.00541 (inactive) | -11.6% (inactive) | -3.57% (inactive)
Cc1c(NC(=O)CCc2ccc(S(=O)(=O)N3CCOCC3)cc2)c(=O)n(-c2ccccc2)n1C | 575 | 4.1% (inactive) | -26.2% (inactive) | 119 | -86.1% (inactive) | 112 | -0.527 (inactive) | -1.9e-05 (inactive) | 0.00736 (inactive) | -8.63% (inactive) | 5.48% (inactive)
O=C1CCc2cc(S(=O)(=O)N3CCC(C(=O)NCc4ccccn4)CC3)ccc2N1 | 599 | 0% (inactive) | 32.3% (inactive) | 115 | -26.3% (inactive) | 110 | -0.578 (inactive) | 1.3e-05 (inactive) | 0.00666 (inactive) | 13.9% (inactive) | 14.7% (inactive)
O=C(Nc1ccncc1)C1CCCN(S(=O)(=O)c2cccc3cccnc23)C1 (configuration not stated) | 686 | 6.8% (inactive) | -328% (inactive) | 4.8 | -46% (inactive) | 104 | -0.548 (inactive) | -3.9e-05 (inactive) | 0.00584 (inactive) | 40.7% (inactive) | 34.4% (inactive)
C=CCn1c(=O)c(C(=O)Nc2ccccc2C(=O)OCC)c(O)c2ccccc21 | 495 | -5.5% (inactive) | -15.6% (inactive) | 120 | -23.1% (inactive) | 122 | -0.422 (inactive) | -4.7e-05 (inactive) | 0.00716 (inactive) | 16.9% (inactive) | 14.7% (inactive)
COc1ccc(N2CCN(C(=O)C(C)(C)Oc3ccc(Cl)cc3)CC2)cc1 | 651 | 5.8% (inactive) | 4.4% (inactive) | 96.2 | 0% (inactive) | 111 | -0.564 (inactive) | -4.3e-05 (inactive) | 0.00674 (inactive) | 2.83% (inactive) | 28.4% (inactive)
C/C(Nc1cccc(F)c1)=C(/C#N)C(N)=O | 640 | 3.4% (inactive) | 1.6% (inactive) | 104 | 48.6% (inactive) | 106 | -0.361 (inactive) | -3.8e-05 (inactive) | 0.00545 (inactive) | -10.6% (inactive) | -10.3% (inactive)
CCCc1nnc(SCC(=O)N2CCOCC2)n1Cc1ccco1 | 660 | -2.2% (inactive) | -10.6% (inactive) | 96.5 | -0.5% (inactive) | 101 | -0.617 (inactive) | -5.1e-05 (inactive) | 0.0036 (inactive) | 19.5% (inactive) | 22.7% (inactive)
CC(=O)NC(Cc1c[nH]c2ccccc12)C(=O)OCC(=O)Nc1cc(C)on1 (configuration not stated) | 505 | 9.6% (inactive) | 0.7% (inactive) | 110 | -0.6% (inactive) | 97.6 | -0.376 (inactive) | 1.5e-05 (inactive) | 0.00598 (inactive) | -5.34% (inactive) | 8.03% (inactive)
COc1cccc(N2CCN(C(=O)C3C4C=CC5(CN(Cc6ccccc6Cl)C(=O)C35)O4)CC2)c1 (configuration not stated) | 606 | -11.6% (inactive) | -3% (inactive) | 58.2 | -66.5% (inactive) | 123 | -0.402 (inactive) | -3.2e-05 (inactive) | 0.00266 (inactive) | -0.268% (inactive) | 13.1% (inactive)
CCOC(=O)C1CCCN(C(=O)c2sc3nc(-c4ccccc4)cn3c2C)C1 (configuration not stated) | 631 | 13.2% (inactive) | 5.7% (inactive) | 103 | 67.6% (active) | 76.5 | -0.544 (inactive) | 1.7e-05 (inactive) | 0.00524 (inactive) | -20.7% (inactive) | -120% (inactive)
N#Cc1cc2ccc(N3CCOCC3)cc2cc1C#N | 421 | -6.5% (inactive) | 9.5% (inactive) | 76.5 | -341% (inactive) | 103 | -0.0128 (active) | 1.2e-05 (inactive) | 0.00303 (inactive) | 7.25% (inactive) | 26.1% (inactive)
COc1ccc(NC(=O)c2cc(C(C)C)on2)c(OC)c1 | 568 | -11.1% (inactive) | 33.2% (inactive) | 100 | 7.6% (inactive) | 107 | -0.576 (inactive) | -1.2e-05 (inactive) | 0.00755 (inactive) | -35.5% (inactive) | -63.9% (inactive)
Cn1cc(CN2CCc3ccccc3C2)c2ccccc21 | 361 | -12.1% (inactive) | -6.2% (inactive) | 146 | -62.7% (inactive) | 110 | -0.408 (inactive) | -0.000148 (inactive) | 0.00535 (inactive) | 20.8% (inactive) | 37.6% (inactive)
CC1(C)CC(=O)C(C#N)=C(NCCCO)C1 | 471 | 5% (inactive) | -2.8% (inactive) | 98.2 | 42.4% (inactive) | 109 | -0.536 (inactive) | -3.8e-05 (inactive) | 0.00419 (inactive) | 11.1% (inactive) | 9.83% (inactive)
CCOC(=O)c1cnn(-c2cc(C)nc3c(-c4ccccc4)c(C)nn23)c1N | 645 | -7.8% (inactive) | 7.9% (inactive) | 124 | -27.2% (inactive) | 120 | -0.625 (inactive) | -3.2e-05 (inactive) | 0.00566 (inactive) | 14.6% (inactive) | 17.2% (inactive)
COC(=O)c1cc(OC)c(OCc2cc(C(=O)OC)oc2C)c(OC)c1 | 753 | 1.5% (inactive) | -6.3% (inactive) | 106 | 32.8% (inactive) | 85.7 | -0.396 (inactive) | -6.5e-05 (inactive) | 0.00675 (inactive) | 17% (inactive) | 34.7% (inactive)
CCCS(=O)(=O)N1CCC(C(=O)NCCN2CCCC2)CC1 | 201 | -6.8% (inactive) | 12.3% (inactive) | 104 | 30.3% (inactive) | 70.1 | -0.405 (inactive) | -3.3e-05 (inactive) | 0.00665 (inactive) | 13.8% (inactive) | 19.2% (inactive)
CC(C)C(c1nnnn1CC1CCCO1)N1CCN(Cc2ccc3c(c2)OCO3)CC1 (configuration not stated) | 357 | 4.8% (inactive) | -10.8% (inactive) | 113 | -55.1% (inactive) | 110 | -0.521 (inactive) | -5.8e-05 (inactive) | 0.00548 (inactive) | 9.72% (inactive) | 12.5% (inactive)
COc1ccc(C/C(N)=N/n2cnnc2)cc1Cl | 356 | -3.8% (inactive) | -13.5% (inactive) | 99.1 | -14.7% (inactive) | 107 | -0.447 (inactive) | -3.3e-05 (inactive) | 0.00222 (inactive) | 6.09% (inactive) | 35.6% (inactive)
